According to PubChem BioAssay (NCI):
Compounds without any hit were thinned out: in the full panel of roughly 79,000, 15% have a hit. Unmarked numbers belong to inactive results. Active and inactive are the calls of the source. No stated cut-off is given here; in the data, active means growth inhibition above about 70%; inactive means the rest.

How the values were obtained:
[1] = NCI Yeast Anticancer Drug Screen. Data for the rad50 strain (AID 155);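 further: 0% = growth of vehicle-only cultures of the same strain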; settings: S. cerevisiae rad50 strain growth inhibition; at 50.0 µM; stronger effect = higher value
Summary of the method: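 Growth of the mutant yeast was measured after compound exposure and referenced to vehicle-treated cultures.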

[2] = NCI Yeast Anticancer Drug Screen. Data for the mec2-1 strain (AID 157); settings: S. cerevisiae mec2-1 strain, at 50.0 µM, stronger effect = higher value
Summary of the method: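 mec2-1 yeast strain, carrying an alteration in DNA damage repair or cell cycle control, was exposed to compounds; growth inhibition was measured relative to vehicle-treated controls.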

[3] = NCI Yeast Anticancer Drug Screen. Data for the sgs1 mgt1 strain (AID 161);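 further: 0% = growth of cultures given vehicle only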; settings: S. cerevisiae sgs1 mgt1 strain, at 50.0 µM, stronger effect = higher value
Summary of the method: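 Percent growth inhibition was derived by comparing compound-exposed mutant yeast with vehicle-exposed cultures. The strain carries alterations in DNA damage repair.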

[4] = NCI Yeast Anticancer Drug Screen. Data for the cln2 rad14 strain (AID 165);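 further: 0% = growth equal to vehicle treated cultures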; settings: S. cerevisiae cln2 rad14 strain, at 50.0 µM, stronger effect = higher value
Summary of the method: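 Yeast carrying cln2 and rad14 alterations (cell cycle control and DNA damage repair) were exposed to compounds. Growth inhibition was measured against vehicle-treated controls.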

[5] = NCI Yeast Anticancer Drug Screen. Data for the bub3 strain (AID 167); settings: S. cerevisiae bub3 mutant strain, at 50.0 µM, stronger effect = higher value
Summary of the method: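 Whole-cell yeast assay. The mutant strain was incubated with compounds, and growth inhibition was determined by comparison with vehicle-treated cells.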

[6] = NCI Yeast Anticancer Drug Screen. Data for the mlh1 rad18 strain (AID 175); settings: S. cerevisiae mlh1 rad18 strain growth inhibition; at 50.0 µM; stronger effect = higher value
Summary of the method: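 Growth inhibition of the yeast strain was measured after compound exposure and expressed relative to vehicle-treated controls. The strain carries defined defects in DNA damage repair.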

Structure (SMILES)	growth inhibition [1]	growth inhibition [2]	growth inhibition [3]	growth inhibition [4]	growth inhibition [5]	growth inhibition [6]
Cc1nc(C(=O)O)c2ccccc2n1	-2.8%	2.45%	-8.05%	3.6%	-9.65%	4.6%
CN(C)CC1CCCCCC(Br)C1O (configuration not stated)	-5%	14.6%	-1.15%	-24.8%	-10.7%	21.7%
Cc1ccc(NC(=O)NCc2ccncc2)cc1NC(=O)NCc1ccncc1	13%	15%	20.8%	20.2%	30.9%	24.8%
C/C(=N/Nc1ccc([N+](=O)[O-])cc1[N+](=O)[O-])C(C)(C)C	-3.05%	-13.2%	0.35%	3.15%	-8.75%	-13.2%
CC1=NN(C(=O)c2ccccc2O)C(=O)/C1=C/c1ccc(O)cc1	6.3%	-16.1%	-15.5%	-5.65%	-11.8%	-27.6%
COc1cc(C)cc(O)c1C=O	9.9%	-9.95%	-0.1%	-17.1%	-0.2%	3.45%
NS(=O)(=O)c1ccc(NC(=O)Nc2cccc(C(F)(F)F)c2)cc1	23.9%	2.55%	12.8%	12.3%	23.8%	9.85%
CCN(CC)CCOC(=O)c1ccc(Cl)c(Cl)c1	13.8%	-5.9%	19.9%	-46.3%	-6.6%	-9.4%
O=c1n(-c2ccccc2)c(=O)n2c(=O)n(-c3ccccc3)c(=O)n12	-23.4%	-1.55%	-10.7%	-44.9%	-9%	1.15%
CCOC(=O)c1ccccc1Nc1c(C(=O)OCC)cnc2cc3c(cc12)OCO3	-13.8%	3.95%	-9.85%	2.85%	-0.25%	-7.8%
CC(C)(C)S(=O)(=O)C[N+]1(C)CCOCC1	37.1%	11.6%	-1.6%	-2%	-3.25%	5.35%
COc1cc2ccc(=O)oc2cc1O	14.6%	9.35%	9.05%	19.4%	16.4%	4.05%
CCCCCCNC(C)=O	13.6%	5.7%	11.9%	5.7%	-5.5%	-0.55%
O=[N+]([O-])c1ccc(N=C/C=C/Nc2ccc([N+](=O)[O-])cc2)cc1	5%	0.7%	10.5%	-8.6%	6.3%	20.8%
CCCCCC(O)(CCCC)CCCC	-0.45%	-5.6%	-14.3%	-12.6%	-0.55%	-1.15%
COC(=O)c1s/c(=N\C(=S)N(C)C)n(-c2ccc(Cl)cc2)c1C(=O)OC	-0.4%	2.25%	-4.1%	-40.1%	-21.9%	-3.2%
CCCCCCCCCCCCCCCCCC(=O)Oc1ccc(OCc2ccccc2)cc1	-13.5%	-25.6%	-11.4%	16.2%	-11.4%	-16.6%
O=c1c2cc([N+](=O)[O-])ccc2sc2ccsc12	1.6%	2.55%	-4.95%	-2.85%	-10.6%	11.9%
O=C1CN(CCN2CCCCC2)CC(=O)N2CCCCN12	-32%	-7.15%	-8.65%	9.2%	-5.75%	-10.8%
COc1cc(C(=O)N2C3C4CCC(C)(OC4(C)C)C32)cc(OC)c1OC (configuration not stated)	18.4%	-15.4%	2.8%	10.2%	6%	-8.9%
CC(=O)c1sc2c(c1OC(=O)c1cccs1)c(=O)n(-c1ccccc1)c(=S)n2-c1ccccc1	22.2%	-4.25%	10.3%	-15.1%	23.4%	3.9%

Structure (SMILES)	growth inhibition [1]	growth inhibition [2]	growth inhibition [3]	growth inhibition [4]	growth inhibition [5]	growth inhibition [6]
CCOC(=O)C1(N)CC1	4.65%	7.1%	2.8%	-10%	-11.4%	17.2%
CC(OC(C)C(N)=O)C(N)=O (configuration not stated)	-0.05%	0.55%	-5.8%	-3.05%	4.9%	-1.15%
CCCCSC1=NCCN1	14.8%	9.15%	-3.9%	5.5%	5.25%	10.5%
CCC(=N\NC(=S)NC)/C(C)=N\NC(=S)NC	-8.3%	-6.4%	-6.5%	-36.1%	9.1%	-14.2%
CC(C)(C)NC(=O)Oc1ccc(-c2ccccc2)cc1Cl	98.8% (active)	99.5% (active)	99.2% (active)	98.3% (active)	99.3% (active)	99.3% (active)
CSc1nc2nc(C)[nH]c2c(=O)[nH]1	9.8%	5.45%	-4.45%	41%	9.8%	7.6%
Cc1nc(Nc2ccccc2)c(C#N)c(=O)[nH]1	-19.6%	-16.4%	-15.6%	-10.1%	-2.95%	-7.05%
O=C(O)CCCc1ccc2sc3ccccc3c2c1	47.4%	32.6%	27.6%	50.5%	24.9%	76.8% (active)
O=C1C(=C(C(F)(F)Cl)C(F)(F)Cl)C2CCC1C2 (configuration not stated)	12%	-3.35%	14.3%	14.6%	21.2%	7.7%
O=C1Cn2c(c3c(nc2=O)CCCC3)N1	-31.1%	-7.3%	-10.3%	-13.7%	-7.95%	2.1%
O=[N+]([O-])c1ccc(N=C(Nc2ccc([N+](=O)[O-])cc2)c2ccccc2)cc1	12.1%	-16.2%	-1.6%	-33.6%	-12.6%	-14.5%
CC1(C)C(=O)/C=C\C(=O)C(C)(C)C(=O)/C=C\C(=O)C(C)(C)C(=O)/C=C\C(=O)C(C)(C)C(=O)/C=C\C1=O	12.1%	0.25%	-9.05%	10.5%	-13.2%	12.7%
Clc1ncc(-c2ccccc2)nc1Cl	49.5%	11.4%	0.6%	1.25%	1.75%	14.9%
CC1C2=C(CC(C)(C)CC2=O)OC2=C1C(=O)CC(C)(C)C2	-16.1%	-7.9%	-7.8%	-5.3%	4.65%	-3.5%
COc1cccc2ccc(C(=O)c3ccccc3)nc12	34.2%	-3.2%	7.8%	23.6%	28.2%	15.9%
CC(=O)Nc1ccc(C(=O)NN2C(=O)CSC2c2ccc(O)cc2)cc1 (configuration not stated)	-36%	-36.1%	-44.5%	-15.7%	-30.2%	-49.7%
O=C1Oc2ccccc2C(=O)Oc2ccccc2C(=O)Oc2ccccc2C(=O)Oc2ccccc21	-43.7%	-38.6%	-24.2%	-8.25%	-22.1%	-29.6%
CC(C)(C)C(=O)/C=C(\OB(F)F)C(C)(C)C	2.25%	-5.2%	-9.15%	26.9%	-15.8%	5.25%
CCCCCNN	0.95%	-4.6%	-8.5%	9.55%	-6.75%	26.6%
CCCCCC(=O)OCCCc1ccccc1	28.9%	2.9%	-0.3%	-12.9%	19.4%	-6.8%
O=C1/C(=C/c2ccccc2)CC/C1=C\c1ccccc1	5.35%	17.6%	31.8%	20.2%	19.8%	3.85%
